Hits are enriched below; roughly 19% of the tested compounds scored in any of these assays.
DT40 TDP1 no CPT = qHTS for Inhibitors of human tyrosyl-DNA phosphodiesterase 1 (TDP1): qHTS in cells in absence of CPT. Potency, µM (doses to about 46.2 µM), inactives show at the highest dose activity change, negative = growth inhibition, usual class: inhibitors. DT40 Tdp1-/- hTDP1 cells, no CPT, ATP luminescence, 48 h. 420,000 compounds, 15% hits; further: nearly all actives have a fitted effect of over 55% in size
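DT40 Tdp1-/-;hTDP1 cells, no CPT (DMSO vehicle only), 400 cells/well; compounds pin-transferred; ≥48 hr, 37 °C; CellTiter-Glo 30 min RT dark, luminescence read.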
TDP1 block = inhibitors of human tyrosyl-DNA phosphodiesterase TDP1; Q9NUW8; recombinant TDP1, AlphaScreen DNA substrate cleavage; Potency, µM (titrated, usually from 130 µM), inactives show at the highest dose activity change, negative = inhibition, hits mostly inhibitors; 350,000 compounds, 0.28% hits; AID 485290; further: nearly all actives have a fitted effect of over 40% in size
Target sequence (Q9NUW8 whole entry, looked up): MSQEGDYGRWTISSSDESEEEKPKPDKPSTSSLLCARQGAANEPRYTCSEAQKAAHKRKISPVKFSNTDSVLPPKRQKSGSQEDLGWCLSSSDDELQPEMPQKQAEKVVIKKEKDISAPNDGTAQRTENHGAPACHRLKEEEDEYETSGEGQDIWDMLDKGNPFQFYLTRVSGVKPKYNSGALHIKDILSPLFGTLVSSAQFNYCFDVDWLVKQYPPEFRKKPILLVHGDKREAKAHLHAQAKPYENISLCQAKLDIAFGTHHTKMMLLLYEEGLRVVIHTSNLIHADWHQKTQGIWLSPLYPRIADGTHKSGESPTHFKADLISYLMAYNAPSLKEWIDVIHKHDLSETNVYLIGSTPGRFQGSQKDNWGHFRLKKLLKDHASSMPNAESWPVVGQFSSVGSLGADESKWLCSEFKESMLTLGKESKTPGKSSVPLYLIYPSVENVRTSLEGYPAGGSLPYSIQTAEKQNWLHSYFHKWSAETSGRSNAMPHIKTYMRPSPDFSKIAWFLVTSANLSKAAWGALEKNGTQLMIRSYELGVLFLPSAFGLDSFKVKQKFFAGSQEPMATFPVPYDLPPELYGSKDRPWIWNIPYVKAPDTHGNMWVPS
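Here, a 5' biotin and 3' phosphotyrosine-FITC DNA oligonucleotide reports Tdp1 activity: intact substrate bridges AlphaScreen beads, while cleavage leaves a 3' phosphate and drops signal. All incubations at room temperature.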
DT40 TDP1 CPT = DT40-hTDP1 cell growth loss with CPT | AID 686979 | Potency, µM (top dose mostly 46.2 µM), for the others: top-dose activity change, negative = growth inhibition, usual class: inhibitors | chicken DT40 Tdp1-/-;hTDP1 cells + 20 nM CPT, ATP luminescence, 48 h | 420,000 compounds, 12% hits; further: nearly all actives have a fitted effect of over 55% in size
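Chicken DT40 Tdp1-/- cells complemented with human TDP1, 400 cells/well, exposed to compounds plus 20 nM camptothecin for at least 48 h at 37 C; viability read as ATP content by CellTiter-Glo luminescence.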
VP16 counter = Gal4-VP16 reporter inhibition counter-screen; Drosophila S2 Gal4-VP16 UAS-luciferase, luminescence, 20 h; 310,000 compounds, 3.5% hits; Potency, µM (titrated, usually from 53.6 µM), inactives show at the highest dose activity, negative = inhibition, hits mostly inhibitors; AID 2546;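 further: Gal4-VP16 expression switched on by copper sulfate through the metallothionein promoter; nearly all actives have a fitted effect of over 50% in size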
RORgamma inh = inhibitors of mouse ROR gamma transcriptional activity. 310,000 compounds, 5.4% hits. Potency, µM (series often up to 53.6 µM), without a hit: top-dose activity change, negative = inhibition, actives largely listed as inhibitors. Drosophila S2 Gal4-RORgamma UAS-luciferase reporter, 20 h; further: nearly all actives have a fitted effect of over 60% in size
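Read-out: Photinus luciferase luminescence; inhibitors lower reporter signal. Insect Schneider cells with Gal4-ROR gamma fusion under metallothionein promoter, UAS reporter; 700 uM final copper sulfate induction, 20 hr, ambient temperature.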
Numbers without * were called inactive; [ ] = another dose, or the depositor's remark. The call rests on the fitted dose curve; in most records, active means well fitted curve in the direction sought with a large enough effect; inconclusive means small, poorly fitted or top-dose-only effect, or another doubt; inactive means no such curve, though single readings can be large; an effect the other way counts as inactive or inconclusive. On the % scale 0 is the no-effect control and ±100 the full control effect; potency means the concentration at half of the fitted maximal effect.

What do the screens show for `COc1ccc(C)cc1NC(=O)CSc1nc2ccccc2nc1N1CCCCC1`?
DT40 TDP1 no CPT: inconclusive; DT40 TDP1 CPT: inconclusive; VP16 counter: -15%; RORgamma inh: inconclusive

How did CC1CC(C)(C)CC2(C1)NC(=O)N(CC(=O)N1CCN(S(=O)(=O)c3cccc(Cl)c3Cl)CC1)C2=O (centres undefined) do in these assays?
DT40 TDP1 no CPT: inconclusive; DT40 TDP1 CPT: 18µM*

Results for Cc1ccc(C(=O)N2CCC2(C)C(=O)NC(C)C)cc1 (centres undefined) ?
DT40 TDP1 no CPT: 20%; DT40 TDP1 CPT: -6%

Results for Cc1cc(C)nc(SCc2nnc(SCC(=O)Nc3nccs3)n2Cc2ccco2)n1 ?
DT40 TDP1 no CPT: inconclusive; TDP1 block: 0%; DT40 TDP1 CPT: inconclusive; VP16 counter: -7%; RORgamma inh: 19%

How did CCOC(=O)C(NC(C)=O)(Nc1ccc(F)cc1)C(F)(F)F (centres undefined) do in these assays?
DT40 TDP1 no CPT: 6%; TDP1 block: 6%; DT40 TDP1 CPT: -14%; VP16 counter: 0%; RORgamma inh: -31%

Results for CSc1nc(Nc2ccc(C)cc2C)cc(-c2ccccc2)n1 ?
DT40 TDP1 no CPT: 16µM*; TDP1 block: -14%; DT40 TDP1 CPT: 16µM*

What do the screens show for `COc1ccc(-c2nc3cc(NC(=O)c4cc5ccccc5o4)ccc3o2)cc1`?
DT40 TDP1 no CPT: 16µM*; TDP1 block: 4%[12.3 µM]; DT40 TDP1 CPT: inconclusive

Results for Cc1ccc(-c2nc3cc(NS(=O)(=O)c4ccc(C)cc4)ccc3o2)cc1 ?
DT40 TDP1 no CPT: inconclusive; TDP1 block: 4%; DT40 TDP1 CPT: 14µM*; VP16 counter: -3%; RORgamma inh: 24%

Results for CC(=O)Nc1ccc(-c2ccnc3c2CC(C)(C(=O)Nc2cccc(C(C)=O)c2)O3)cc1 (centres undefined) ?
DT40 TDP1 no CPT: 16µM*; DT40 TDP1 CPT: inconclusive

How did CC(C)CCNC(=S)NC1CCCC1 do in these assays?
DT40 TDP1 no CPT: inconclusive; TDP1 block: 8%; DT40 TDP1 CPT: inconclusive; VP16 counter: inconclusive; RORgamma inh: 2.8µM*

Results for COc1ccc(-c2nc3c(c(SCC(=O)Nc4cc(C)cc(C)c4)n2)Cc2c(CO)cnc(C)c2O3)cc1 ?
DT40 TDP1 no CPT: -12%; TDP1 block: 3%; DT40 TDP1 CPT: -4%

Results for CC(=O)N1N=C(c2ccc(C)cc2)CC1c1ccco1 (centres undefined) ?
DT40 TDP1 no CPT: inconclusive; TDP1 block: 0%; DT40 TDP1 CPT: -27%; VP16 counter: inconclusive; RORgamma inh: 36%

Results for CCc1nc2c(OCc3ccc(F)c(F)c3)cccn2c1N(C)C(=O)c1ccc(C)cc1 ?
DT40 TDP1 no CPT: 9.2µM*; DT40 TDP1 CPT: 23µM*

Results for CC1Cc2ccccc2N1Cc1cc(=O)c(OCC(=O)NCCc2ccccc2)co1 (centres undefined) ?
DT40 TDP1 no CPT: inconclusive; TDP1 block: 0%; DT40 TDP1 CPT: inconclusive

What do the screens show for `O=[N+]([O-])c1ccccc1NCCNS(=O)(=O)c1ccc(Cl)cc1`?
DT40 TDP1 no CPT: -25%; TDP1 block: 0%; DT40 TDP1 CPT: -10%; VP16 counter: -19%; RORgamma inh: 44%

Results for COc1ccc(OCc2nnc(SCC(=O)NNC(=O)c3ccc(C)cc3)n2C)cc1 ?
DT40 TDP1 no CPT: 0%; TDP1 block: -1%; DT40 TDP1 CPT: -10%; VP16 counter: 5%; RORgamma inh: -6%

What do the screens show for `O=C(COc1ccc(Br)cc1)NNC(=S)NC(=O)c1ccccc1[N+](=O)[O-]`?
DT40 TDP1 no CPT: 21µM*; TDP1 block: -5%; DT40 TDP1 CPT: inconclusive; VP16 counter: inconclusive; RORgamma inh: inconclusive

How did COC(=O)c1cnc(Nc2nc(C(N)COCc3ccccc3)cs2)nc1C(F)(F)F (centres undefined) do in these assays?
DT40 TDP1 no CPT: 15µM*; DT40 TDP1 CPT: inconclusive

How did Cc1ccc(NC(=O)Nc2ccccc2F)cc1S(=O)(=O)N1CCOCC1 do in these assays?
DT40 TDP1 no CPT: inconclusive; TDP1 block: 1%; DT40 TDP1 CPT: inconclusive

How did NC(=S)N/N=C/c1ccc2c(c1)OCCO2 do in these assays?
DT40 TDP1 no CPT: -15%; TDP1 block: 4%; DT40 TDP1 CPT: 0%; VP16 counter: inconclusive; RORgamma inh: 11µM*

How did COc1ccc(Cn2c(C3CC3)nc3ccc(NC(C)=O)cc3c2=O)cc1 do in these assays?
DT40 TDP1 no CPT: -26%; TDP1 block: 8%; DT40 TDP1 CPT: -6%; VP16 counter: 6%; RORgamma inh: inconclusive

What do the screens show for `Cc1cc(C)c2nc(-c3cccnc3)cc(C(=O)NC(C)c3cnn(C)c3C)c2c1` (centres undefined)?
DT40 TDP1 no CPT: inconclusive; TDP1 block: 3%; DT40 TDP1 CPT: -19%; VP16 counter: 4%; RORgamma inh: -1%

What do the screens show for `O=C(O)c1cnn(-c2nc(-c3ccc(Cl)c(Cl)c3)cs2)c1C(F)(F)F`?
DT40 TDP1 no CPT: inconclusive; DT40 TDP1 CPT: inconclusive; VP16 counter: inconclusive; RORgamma inh: -21%

How did CCCN1C/C(=C/c2ccc3c(c2)OCO3)C(=O)/C(=C/c2ccc3c(c2)OCO3)C1 do in these assays?
DT40 TDP1 no CPT: 13µM*; TDP1 block: 3%; DT40 TDP1 CPT: 15µM*; VP16 counter: 1%; RORgamma inh: -6%

How did COC(=O)[C@H]1C[C@@]2(O)CN(S(=O)(=O)c3ccc(C)cc3)C[C@@]2(OC(=O)NCc2ccc(OC)c(OC)c2)C[C@H]1C(=O)OC do in these assays?
DT40 TDP1 no CPT: inconclusive; DT40 TDP1 CPT: -12%

What do the screens show for `COc1ccc(-c2c(C#N)c(N)nc3c2CCc2ccccc2-3)cc1OC`?
DT40 TDP1 no CPT: 7.3µM*; TDP1 block: 2%; DT40 TDP1 CPT: 8.2µM*; VP16 counter: -4%; RORgamma inh: -1%

What do the screens show for `CC(=O)NC(C)C(=O)OCC(=O)Nc1ccc(Br)cc1` (centres undefined)?
DT40 TDP1 no CPT: 15%; TDP1 block: -8%; DT40 TDP1 CPT: 7%; VP16 counter: 0%; RORgamma inh: 1%

Results for CCOc1cc(N2CCOCC2)c(OCC)cc1NC(=O)CN1C(=O)NC2(CCCCCCC2)C1=O ?
DT40 TDP1 no CPT: -14%; TDP1 block: 0%; DT40 TDP1 CPT: -9%; VP16 counter: -4%; RORgamma inh: inconclusive

How did CC(=O)N1CCCc2cc(S(=O)(=O)N3CCCC(C(=O)Nc4ccc(F)cc4F)C3)ccc21 (centres undefined) do in these assays?
DT40 TDP1 no CPT: 21µM*; TDP1 block: 3%; DT40 TDP1 CPT: inconclusive
